Test results taken from PubChem BioAssay.
Results with a measured potency or affinity are listed apart. Records with an inconclusive call do not appear. The source made the active and inactive calls. Unless noted, the rule behind the calls is not given here.

Legend:
[1] = cytotoxicity in PAX8-dependent RMG-1 cells, dose response, cell-based, cherry-pick (AID 687029;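 active = signal drop whose fitted half-maximal concentration is at most twice the top valid dose, in every test run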;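 note: cells exposed to compound for 96 hours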)
[2] = cytotoxicity in IOSE-T80 ovarian epithelial cells, dose response, selectivity assay for PAX8 inhibitor project, cell-based, cherry-pick (AID 687032;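 active = fitted half-maximal concentration for viability loss no higher than twice the top valid dose, in every repeat run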;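 note: cells exposed to compound for 96 h before reading; 0% = neutral control wells and -100% = 2 µM mitoxantrone kill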)
[3] = inhibitors of CMV-promoter luciferase reporter, dose response, counter-screen for Pax8 inhibitor project, cell-based, HEK293, luminescence, dry powder (AID 743020;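 active = signal-lowering compounds whose fitted half-maximal concentration is at or below twice the top tested dose in every run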;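 note: HEK293 cells stably expressing the CMV luciferase reporter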)
[4] = non-specific cell cytotoxicity, dose response, cytotoxicity control for PAX8 inhibitor project, plate reader, dry powder samples (AID 743021)
[5] = IOSE-T80 ovarian epithelial cell cytotoxicity, dose response, cytotoxicity control for PAX8 inhibitor project, plate reader, dry powder samples (AID 743045);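 note: 0% = neutral control median and -100% = positive control median; more negative values mean more cell killing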
[6] = A2780 ovarian cancer cell cytotoxicity, dose response, cytotoxicity control, plate reader, dry powder samples (AID 743046);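 note: 0% = neutral control wells and -100% = cytotoxic reference compound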
[7] = cytotoxicity in OVCAR8 ovarian cancer cells, dose response, PAX8 project, cell-based, plate reader, dry powder samples (AID 743197)
[8] = IGROV1 ovarian cancer cell cytotoxicity, dose response, PAX8 inhibitor project, plate reader, dry powder samples (AID 743043);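 note: more negative means fewer viable cells or more cytotoxicity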
[9] = NIH:OVCAR-3 ovarian cancer cell cytotoxicity, dose response, PAX8 inhibitor project, plate reader, dry powder samples (AID 743044); details: max activity: at 35 µM, stronger effect = lower value unless noted

Measured: max activity

C[C@H](CO)N1C[C@H](C)[C@@H](CN(C)Cc2ccc(Oc3ccccc3)cc2)Oc2ccc(NS(=O)(=O)c3ccc(Cl)cc3)cc2CC1=O
not listed: [7] | [8] | [9]
inactive: all other assays above

O=S(=O)(Nc1cccc2cccnc12)c1ccccc1
not listed: [7] | [8] | [9]
inactive: all other assays above

COc1cccc(S(=O)(=O)N2CC[C@@H]3[C@@H](CO)Nc4ccc(-c5ccccc5OC)cc4[C@@H]32)c1
inactive: [1] | [2] | [3] | [4] | [6]

C[C@@H]1CN([C@@H](C)CO)C(=O)Cc2cc(NC(=O)Nc3ccc4c(c3)OCO4)ccc2O[C@H]1CN(C)CC1CCCCC1
not listed: [8] | [9]
inactive: all other assays above

C[C@H]1CCCCO[C@@H](CN(C)Cc2ccc(C(F)(F)F)cc2)[C@@H](C)CN([C@@H](C)CO)C(=O)c2cc(NC(=O)Nc3ccc4c(c3)OCO4)ccc2O1
not listed: [7] | [8] | [9]
inactive: all other assays above

O=C(C[C@@H]1C[C@H]2c3cc(NS(=O)(=O)c4ccc(F)cc4)ccc3O[C@H]2[C@H](CO)O1)NCc1ccc(Cl)cc1
inactive: [1] | [2] | [3] | [4] | [6]

C[C@H]1CCCCO[C@@H](CN(C)Cc2ccc(C(F)(F)F)cc2)[C@@H](C)CN([C@@H](C)CO)C(=O)c2cc(NS(=O)(=O)c3ccccc3)ccc2O1
not listed: [7] | [8] | [9]
inactive: all other assays above

C[C@@H]1CN([C@@H](C)CO)C(=O)Cc2cc(NC(=O)Nc3ccc(C(F)(F)F)cc3)ccc2O[C@H]1CN(C)Cc1ccc2c(c1)OCO2
not listed: [7] | [8] | [9]
inactive: all other assays above

Cc1cccc(S(=O)(=O)N2CCCCN3[C@H](CO)[C@H](c4ccc(C#CC(C)C)cc4)[C@H]3C2)c1
inactive: [1] | [2] | [3] | [4] | [6]

C[C@@H]1CN([C@@H](C)CO)C(=O)c2cc(NC(=O)Nc3ccc(C(F)(F)F)cc3)ccc2O[C@H]1CN(C)C(=O)Nc1ccc(C(F)(F)F)cc1
not listed: [7] | [8] | [9]
inactive: all other assays above

COc1ccccc1NC(=O)N1CCCCN2[C@@H](CO)[C@@H](c3ccc(C#Cc4ccccc4)cc3)[C@@H]2C1
not listed: [7] | [8] | [9]
inactive: all other assays above

C[C@@H]1CN([C@@H](C)CO)C(=O)Cc2cc(NS(=O)(=O)c3cccs3)ccc2O[C@H]1CN(C)Cc1ccc(C(F)(F)F)cc1
not listed: [8] | [9]
inactive: all other assays above

Cc1ccc(S(=O)(=O)N(C)C[C@H]2Oc3cc(C#Cc4ccncc4)ccc3S(=O)(=O)N([C@@H](C)CO)C[C@H]2C)cc1
inactive: [1] | [2] | [3] | [4] | [6]

Cc1ccc(S(=O)(=O)Nc2ccc3c(c2)C(=O)N([C@H](C)CO)C[C@@H](C)[C@@H](CN(C)Cc2ccc(C(F)(F)F)cc2)OCCCC[C@@H](C)O3)cc1
inactive: [1] | [2] | [3] | [4] | [6]

C[C@@H]1CN([C@@H](C)CO)S(=O)(=O)c2ccc(C#C[C@@H](C)O)cc2O[C@H]1CN(C)Cc1ccc(-c2ccccc2)cc1
not listed: [8] | [9]
inactive: all other assays above

O=C(NC1CCCCC1)N1C[C@@H]2N[C@H](C1)C2c1ccc(-c2ccc(F)cc2)cc1 (some centres not stated)
inactive: [1] | [2] | [3] | [4] | [6]

O=C(Nc1ccccc1F)N1CCCCN2[C@@H](CO)[C@@H](c3ccc(/C=C/c4ccccc4)cc3)[C@@H]2C1
not listed: [8] | [9]
inactive: all other assays above

O=C(Nc1cccc(F)c1)N1CCCCN2[C@@H](CO)[C@@H](c3ccc(C#Cc4ccccc4)cc3)[C@@H]2C1
not listed: [7] | [8] | [9]
inactive: all other assays above

C[C@H](CO)N1C[C@H](C)[C@@H](CN(C)Cc2ccccc2)Oc2ccc(NC(=O)Nc3ccc(C(F)(F)F)cc3)cc2CC1=O
not listed: [8] | [9]
inactive: all other assays above

C[C@H]1CCCCO[C@H](CN(C)Cc2ccc(C(F)(F)F)cc2)[C@@H](C)CN([C@@H](C)CO)C(=O)c2cc(NC(=O)Cc3ccccc3)ccc2O1
not listed: [7] | [8] | [9]
inactive: all other assays above

Cc1ccc(S(=O)(=O)Nc2ccc3c(c2)CC(=O)N([C@@H](C)CO)C[C@@H](C)[C@H](CN(C)Cc2ccc(Cl)c(Cl)c2)O3)cc1
not listed: [8] | [9]
inactive: all other assays above

C[C@@H]1CN([C@H](C)CO)C(=O)c2cc(NC(=O)Nc3ccc(C(F)(F)F)cc3)ccc2O[C@@H](C)CCCCO[C@H]1CN(C)C(=O)c1ccccc1
inactive: [1] | [2] | [3] | [4] | [6]

COc1cccc(S(=O)(=O)Nc2ccc3c(c2)[C@@H]2C[C@@H](CC(=O)NCc4ccc(Cl)cc4)O[C@@H](CO)[C@@H]2O3)c1
not listed: [8] | [9]
inactive: all other assays above

COc1ccccc1NC(=O)N1CCCCN2[C@@H](CO)[C@@H](c3ccc(-c4cccc(C)c4)cc3)[C@@H]2C1
inactive: [1] | [2] | [3] | [4] | [6]

C[C@@H]1CN([C@@H](C)CO)C(=O)c2cc(NC(=O)Nc3ccc(C(F)(F)F)cc3)ccc2O[C@@H](C)CCCCO[C@H]1CN(C)Cc1ccncc1
not listed: [7] | [8] | [9]
inactive: all other assays above

C[C@H](CO)N1C[C@H](C)[C@H](CN(C)Cc2ccc(C(F)(F)F)cc2)OCCCC[C@H](C)Oc2ccc(NC(=O)Nc3ccc4c(c3)OCO4)cc2C1=O
not listed: [8] | [9]
inactive: all other assays above

O=C1CN(S(=O)(=O)Cc2ccccc2)C[C@@H]2[C@H](c3ccc(C#Cc4ccc(F)cc4)cc3)[C@H](CO)N12
not listed: [6] | [8] | [9]
inactive: all other assays above

N#C[C@@H]1[C@H](c2ccc(-c3ccccc3F)cc2)[C@@H](CO)N1C(=O)Cc1ccccc1
not listed: [5] | [8] | [9]
inactive: all other assays above

CCCC#Cc1ccc([C@@H]2[C@@H](C#N)N(S(=O)(=O)c3cccc(F)c3)[C@H]2CO)cc1
inactive: [1] | [2] | [3] | [8] | [9] -20.5% [at 0.5 µM, stronger effect = lower value] | [5] | [6]

COc1cccc(C#Cc2ccc([C@@H]3[C@H](C#N)N(C(=O)c4ccccn4)[C@H]3CO)cc2)c1
inactive: [1] | [2] | [3] | [8] | [9] 39.4% | [5]

CC(C)CC#Cc1ccc2c(c1)O[C@H](CN(C)S(=O)(=O)c1ccc(F)cc1)[C@H](C)CN([C@H](C)CO)S2(=O)=O
not listed: [4] | [7] | [9]
inactive: all other assays above

Cc1ccccc1-c1ccc2c(c1)O[C@H](CN(C)C(=O)Nc1ccc(C(F)(F)F)cc1)[C@H](C)CN([C@@H](C)CO)S2(=O)=O
not listed: [4] | [6] | [9]
inactive: all other assays above

COc1cccc(C#Cc2ccc([C@H]3[C@@H](C#N)N(C(=O)c4ccccn4)[C@@H]3CO)cc2)c1
inactive: [1] | [2] | [3] | [8] | [9] -22.5% [at 0.26 µM, stronger effect = lower value] | [5] | [7]

COc1ccc(S(=O)(=O)N(C)C[C@H]2Oc3c(NC(=O)Nc4ccc(C(F)(F)F)cc4)cccc3C(=O)N([C@@H](C)CO)C[C@H]2C)cc1
not listed: [4] | [9]
inactive: all other assays above

C[C@H](CO)N1C[C@H](C)[C@H](CN(C)C(=O)[C@H](Cc2ccccc2)N(C)C)OCc2ccccc2-c2c(n(C)c3ccccc23)C1=O
not listed: [4] | [6] | [9]
inactive: all other assays above

CCCC#Cc1ccc([C@H]2[C@@H](CO)N(C(=O)C3CCCCC3)[C@H]2C#N)cc1
not listed: [4] | [9]
inactive: all other assays above

N#C[C@H]1[C@@H](c2ccc(C#CC3CCCCC3)cc2)[C@@H](CO)N1S(=O)(=O)c1ccccc1
not listed: [4] | [9]
inactive: all other assays above

C[C@H](O)C#Cc1ccc2c(c1)O[C@@H](CN(C)Cc1ccc(-c3ccccc3)cc1)[C@@H](C)CN([C@H](C)CO)S2(=O)=O
inactive: [1] | [2] | [3] | [8] | [9] -11.2% | [5] | [6]

O=C(Nc1ccccc1)N1CCCCN2[C@H](CO)[C@H](c3ccc(C#Cc4ccccc4)cc3)[C@H]2C1
not listed: [4] | [9]
inactive: all other assays above

CCCC#Cc1ccc([C@@H]2[C@H](C#N)N(S(=O)(=O)c3cccc(F)c3)[C@H]2CO)cc1
not listed: [4] | [6] | [9]
inactive: all other assays above
